This passage reports binding signal results from PMC7862700, “An all-to-all approach to the identification of sequence-specific readers for epigenetic DNA modifications on cytosine”.

What all share (experiment): DAPPL (digital affinity profiling via proximity ligation, sequencing); 10 mM Tris-HCl pH 7.5, 50 mM NaCl, 1 mM DTT, 4% glycerol, room temperature, 30 min; GST-TFs on glutathione beads, 16-mer random dsDNA library, 0.1% formaldehyde crosslink after washing; high values mean tight binding
Details in all cases: protein: recombinant; tags: N-terminal GST; dsDNA, one strand shown

One experiment concerns the target T1, ELK1 (Homo sapiens, UniProt P19419 1-428).
T1 sequence: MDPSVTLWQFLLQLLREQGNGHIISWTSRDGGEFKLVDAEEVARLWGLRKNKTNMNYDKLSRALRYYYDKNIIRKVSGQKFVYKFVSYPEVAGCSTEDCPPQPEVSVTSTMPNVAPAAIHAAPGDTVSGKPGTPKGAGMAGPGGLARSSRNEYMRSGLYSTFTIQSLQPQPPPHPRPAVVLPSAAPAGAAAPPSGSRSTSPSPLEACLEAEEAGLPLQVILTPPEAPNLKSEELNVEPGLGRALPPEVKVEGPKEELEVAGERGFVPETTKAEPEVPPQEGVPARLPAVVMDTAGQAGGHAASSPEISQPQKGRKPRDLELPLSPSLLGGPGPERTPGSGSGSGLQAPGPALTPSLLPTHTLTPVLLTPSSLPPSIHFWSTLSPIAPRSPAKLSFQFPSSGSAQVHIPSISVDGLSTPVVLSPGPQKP
Put shortly: (§1)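 Beads coated with glutathione captured GST-fused human transcription factors that had been expressed in yeast, and the factors were then given DNA barcodes and pooled with a tag-only sample. The pools were incubated with 200 nmole of a random double-stranded 16-mer DNA library in Tris/NaCl/DTT/glycerol buffer for 30 min at room temperature, washed, crosslinked with 0.1% formaldehyde and proximity-ligated with BsaI/T4 ligase at 37 °C for 1 h. PCR amplification and Illumina NextSeq500 sequencing came last. Binding signal is each hexamer's read frequency for a factor divided by its frequency for the tag-only sample.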

The next experiment has as its target T2, GABPA (Homo sapiens, UniProt Q06546 1-454).
T2 sequence: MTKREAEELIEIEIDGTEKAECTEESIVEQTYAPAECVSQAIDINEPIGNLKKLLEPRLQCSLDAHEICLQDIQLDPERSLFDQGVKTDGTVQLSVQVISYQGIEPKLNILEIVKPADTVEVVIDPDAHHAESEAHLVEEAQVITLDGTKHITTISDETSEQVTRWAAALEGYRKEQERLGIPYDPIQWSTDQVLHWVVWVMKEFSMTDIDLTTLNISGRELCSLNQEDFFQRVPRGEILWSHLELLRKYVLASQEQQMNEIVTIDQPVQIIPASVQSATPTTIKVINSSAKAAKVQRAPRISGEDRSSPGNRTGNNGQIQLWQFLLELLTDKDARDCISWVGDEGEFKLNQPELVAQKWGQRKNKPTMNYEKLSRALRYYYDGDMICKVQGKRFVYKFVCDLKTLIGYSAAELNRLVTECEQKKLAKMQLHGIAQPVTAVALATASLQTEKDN
Put shortly:
as §1

The target in a further experiment is SPIB (Homo sapiens, UniProt Q01892 1-262). Put shortly: as §1
Sequence of SPIB (Q01892 whole entry): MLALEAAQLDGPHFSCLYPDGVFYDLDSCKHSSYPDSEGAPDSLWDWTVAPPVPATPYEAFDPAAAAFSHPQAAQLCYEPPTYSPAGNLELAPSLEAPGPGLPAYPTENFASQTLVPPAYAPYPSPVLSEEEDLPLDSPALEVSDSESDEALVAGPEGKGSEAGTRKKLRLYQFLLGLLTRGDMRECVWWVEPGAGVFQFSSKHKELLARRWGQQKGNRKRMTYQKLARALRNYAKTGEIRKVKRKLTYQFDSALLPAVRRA
The target in a further experiment is ETV5 (Homo sapiens, UniProt P41161 1-510). Put shortly: as §1
Sequence of ETV5 (P41161 whole entry): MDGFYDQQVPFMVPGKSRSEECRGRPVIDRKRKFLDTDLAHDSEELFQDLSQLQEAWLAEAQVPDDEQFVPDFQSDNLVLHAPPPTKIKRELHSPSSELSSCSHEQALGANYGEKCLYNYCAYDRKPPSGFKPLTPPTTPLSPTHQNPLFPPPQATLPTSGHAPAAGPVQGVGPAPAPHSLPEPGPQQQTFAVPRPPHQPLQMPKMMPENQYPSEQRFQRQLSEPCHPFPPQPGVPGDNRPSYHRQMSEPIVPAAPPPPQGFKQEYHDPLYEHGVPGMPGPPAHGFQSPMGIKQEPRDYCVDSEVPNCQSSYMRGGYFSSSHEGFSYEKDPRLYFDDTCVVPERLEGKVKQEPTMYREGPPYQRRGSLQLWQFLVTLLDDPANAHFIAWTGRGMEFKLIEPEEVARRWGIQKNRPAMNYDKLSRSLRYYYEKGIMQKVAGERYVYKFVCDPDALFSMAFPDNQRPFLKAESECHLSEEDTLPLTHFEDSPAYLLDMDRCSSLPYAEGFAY
For another experiment, the target named is T3, ELK4 (Homo sapiens, UniProt P28324-2 1-405).
T3 sequence: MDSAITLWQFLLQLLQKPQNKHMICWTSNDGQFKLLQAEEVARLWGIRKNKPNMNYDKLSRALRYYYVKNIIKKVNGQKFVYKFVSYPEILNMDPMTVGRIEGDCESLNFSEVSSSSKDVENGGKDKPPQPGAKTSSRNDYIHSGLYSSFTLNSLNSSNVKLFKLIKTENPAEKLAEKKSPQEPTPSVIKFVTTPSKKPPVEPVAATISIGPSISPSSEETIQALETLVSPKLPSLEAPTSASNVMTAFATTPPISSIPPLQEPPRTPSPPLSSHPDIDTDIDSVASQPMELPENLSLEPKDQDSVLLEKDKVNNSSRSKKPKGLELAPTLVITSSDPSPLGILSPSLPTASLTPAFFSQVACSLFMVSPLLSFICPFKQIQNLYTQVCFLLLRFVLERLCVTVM
Put shortly: as §1

For another experiment, the target named is T4, ETV2 (Homo sapiens, UniProt O00321 1-342).
T4 sequence: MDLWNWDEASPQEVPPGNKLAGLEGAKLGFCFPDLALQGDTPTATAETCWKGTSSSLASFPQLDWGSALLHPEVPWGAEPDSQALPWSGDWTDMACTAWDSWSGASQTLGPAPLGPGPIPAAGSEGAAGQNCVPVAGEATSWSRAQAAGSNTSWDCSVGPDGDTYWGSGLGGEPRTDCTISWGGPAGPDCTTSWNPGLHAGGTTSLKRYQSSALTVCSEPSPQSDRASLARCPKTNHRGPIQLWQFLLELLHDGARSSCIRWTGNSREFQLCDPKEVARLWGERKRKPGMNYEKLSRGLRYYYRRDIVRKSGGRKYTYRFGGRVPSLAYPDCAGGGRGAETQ
Put shortly:
as §1

The next experiment deals with ETV1 (Homo sapiens, UniProt P50549 1-477). Put shortly:
as §1

In another experiment the target is T5, ETV3L (Homo sapiens, UniProt Q6ZN32 1-361).
T5 sequence: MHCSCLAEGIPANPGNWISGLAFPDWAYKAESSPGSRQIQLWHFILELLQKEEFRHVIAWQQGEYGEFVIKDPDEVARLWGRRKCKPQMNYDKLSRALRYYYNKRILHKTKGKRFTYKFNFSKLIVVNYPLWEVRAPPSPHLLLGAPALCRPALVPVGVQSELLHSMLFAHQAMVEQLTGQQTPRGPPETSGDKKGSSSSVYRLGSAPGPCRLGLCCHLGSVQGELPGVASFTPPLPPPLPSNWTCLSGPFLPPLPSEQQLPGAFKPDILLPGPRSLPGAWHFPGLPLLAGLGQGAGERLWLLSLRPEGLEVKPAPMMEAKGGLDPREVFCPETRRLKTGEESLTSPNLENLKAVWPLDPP
Put shortly: as §1

A further experiment addresses T6, ETS2 (Homo sapiens, UniProt P15036 1-469).
T6 sequence: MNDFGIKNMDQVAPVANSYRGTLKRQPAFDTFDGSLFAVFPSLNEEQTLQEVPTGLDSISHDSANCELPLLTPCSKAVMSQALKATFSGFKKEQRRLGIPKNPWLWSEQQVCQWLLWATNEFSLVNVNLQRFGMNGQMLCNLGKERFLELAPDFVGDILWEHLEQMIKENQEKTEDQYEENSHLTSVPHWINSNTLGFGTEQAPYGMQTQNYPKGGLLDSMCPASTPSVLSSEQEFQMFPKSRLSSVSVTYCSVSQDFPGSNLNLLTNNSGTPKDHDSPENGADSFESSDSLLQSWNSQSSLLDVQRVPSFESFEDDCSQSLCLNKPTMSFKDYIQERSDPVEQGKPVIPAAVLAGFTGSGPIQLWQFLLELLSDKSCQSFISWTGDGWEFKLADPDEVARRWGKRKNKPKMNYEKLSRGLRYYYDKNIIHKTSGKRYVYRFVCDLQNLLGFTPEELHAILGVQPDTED
Put shortly: as §1

The target in another experiment is T7, SPDEF (Homo sapiens, UniProt O95238 1-335).
T7 sequence: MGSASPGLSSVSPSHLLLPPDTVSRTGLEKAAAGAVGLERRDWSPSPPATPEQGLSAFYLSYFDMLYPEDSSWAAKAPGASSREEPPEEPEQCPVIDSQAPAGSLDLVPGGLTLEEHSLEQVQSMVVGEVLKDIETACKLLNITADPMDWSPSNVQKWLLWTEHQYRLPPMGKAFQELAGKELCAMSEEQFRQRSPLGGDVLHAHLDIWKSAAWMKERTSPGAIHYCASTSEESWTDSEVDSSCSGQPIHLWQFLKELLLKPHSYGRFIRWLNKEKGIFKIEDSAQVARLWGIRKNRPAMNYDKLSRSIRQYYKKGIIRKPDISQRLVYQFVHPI
Put shortly:
as §1

The target of the next experiment is T8, ETV7 (Homo sapiens, UniProt Q9Y603 1-341).
T8 sequence: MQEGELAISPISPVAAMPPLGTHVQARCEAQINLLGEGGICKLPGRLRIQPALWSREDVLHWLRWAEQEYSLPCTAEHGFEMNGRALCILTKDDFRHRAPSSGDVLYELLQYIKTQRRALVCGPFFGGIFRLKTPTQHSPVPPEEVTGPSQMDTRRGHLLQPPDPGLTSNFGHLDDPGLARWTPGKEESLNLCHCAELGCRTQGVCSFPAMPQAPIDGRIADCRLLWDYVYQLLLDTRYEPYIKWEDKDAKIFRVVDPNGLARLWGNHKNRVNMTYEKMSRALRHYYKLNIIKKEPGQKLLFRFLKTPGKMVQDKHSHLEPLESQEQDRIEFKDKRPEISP
Put shortly: as §1

In the next experiment the target is T9, ETV3 (Homo sapiens, UniProt P41162-2 1-143).
T9 sequence: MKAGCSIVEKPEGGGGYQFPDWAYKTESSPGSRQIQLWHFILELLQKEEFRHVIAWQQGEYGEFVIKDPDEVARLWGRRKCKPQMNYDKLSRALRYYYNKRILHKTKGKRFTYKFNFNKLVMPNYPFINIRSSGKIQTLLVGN
Put shortly: as §1

The target of another experiment is ETV6 (Homo sapiens, UniProt P41212 1-452). Put shortly:
as §1

Sequence of ETV6 (P41212 whole entry): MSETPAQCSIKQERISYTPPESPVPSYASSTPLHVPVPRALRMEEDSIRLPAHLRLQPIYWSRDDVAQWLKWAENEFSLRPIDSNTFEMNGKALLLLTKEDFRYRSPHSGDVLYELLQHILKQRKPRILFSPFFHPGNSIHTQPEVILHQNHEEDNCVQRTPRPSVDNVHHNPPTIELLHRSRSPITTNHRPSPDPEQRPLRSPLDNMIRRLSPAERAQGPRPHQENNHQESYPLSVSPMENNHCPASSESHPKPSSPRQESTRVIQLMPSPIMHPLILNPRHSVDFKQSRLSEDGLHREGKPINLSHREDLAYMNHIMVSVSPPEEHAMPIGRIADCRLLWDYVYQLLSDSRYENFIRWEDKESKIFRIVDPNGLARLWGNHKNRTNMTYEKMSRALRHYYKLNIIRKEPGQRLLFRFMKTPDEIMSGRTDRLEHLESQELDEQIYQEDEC
Sequence of ETV1 (P50549 whole entry): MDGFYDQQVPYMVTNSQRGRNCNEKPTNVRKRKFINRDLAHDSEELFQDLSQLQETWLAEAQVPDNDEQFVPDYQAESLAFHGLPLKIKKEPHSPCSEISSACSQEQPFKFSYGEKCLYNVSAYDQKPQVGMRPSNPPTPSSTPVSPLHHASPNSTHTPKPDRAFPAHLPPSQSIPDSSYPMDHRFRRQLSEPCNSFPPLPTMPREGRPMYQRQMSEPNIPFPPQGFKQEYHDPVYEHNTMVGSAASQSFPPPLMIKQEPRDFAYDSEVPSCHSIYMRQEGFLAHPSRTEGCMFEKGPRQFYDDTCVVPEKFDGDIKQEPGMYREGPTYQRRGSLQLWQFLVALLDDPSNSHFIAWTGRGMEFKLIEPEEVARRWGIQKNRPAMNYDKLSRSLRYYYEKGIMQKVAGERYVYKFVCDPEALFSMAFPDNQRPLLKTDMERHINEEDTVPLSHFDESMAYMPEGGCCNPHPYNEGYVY

For the sequence CGTTTG, the binding signal was 1.03 fold enrichment (6-mer frequency, TF over GST control) with ELK1; 1.03 fold enrichment (6-mer frequency, TF over GST control) with GABPA; 1.06 fold enrichment (6-mer frequency, TF over GST control) with SPIB; 1.01 fold enrichment (6-mer frequency, TF over GST control) with ETV5; 1.07 fold enrichment (6-mer frequency, TF over GST control) with ELK4; 1.16 fold enrichment (6-mer frequency, TF over GST control) with ETV2. The binding signal with ETV1 is 1.06 fold enrichment (6-mer frequency, TF over GST control); with ETV3L, 1 fold enrichment (6-mer frequency, TF over GST control); with ETS2 it was 1.06 fold enrichment (6-mer frequency, TF over GST control); with SPDEF, 1.01 fold enrichment (6-mer frequency, TF over GST control); with ETV7 it was 1.21 fold enrichment (6-mer frequency, TF over GST control); in the experiment with ETV3, 1.08 fold enrichment (6-mer frequency, TF over GST control). Moreover, the binding signal in the experiment with ETV6 was 1.01 fold enrichment (6-mer frequency, TF over GST control).
